This is a sample that favours compounds with a hit; in the whole collection about 7.9% have one here.
HCMV antiviral = inhibitors of human cytomegalovirus. HFF cells, HCMV-luciferase reporter, 72 h; active compounds read low. activity change, negative = inhibition, % at 57.5 µM. 4.5% of 410,000 active; in the data active = activity change below about -60%; inconclusive = no clear call, values can overlap the other calls; inactive = above about -39%
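Two-dose cell screen: HFF monolayers treated with compounds and infected with luciferase-expressing HCMV at 1 PFU/cell, 72 h at 37C, then lysed for luciferase measurement.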
FMDV antiviral = blocks foot and mouth disease virus; FMDV antiviral cell-based qHTS; Potency, µM (titrated, usually from 57.9 µM), usual class: inhibitors; 1.2% of 410,000 active; calls by dose curve; tested in HEK293T cells; also: read-out not given here; nearly all actives have a fitted effect of over 45% in size
Lassa entry inh = Lassa virus entry inhibition; Potency, µM (highest dose often 37.9 µM), most hits filed as inhibitors; Lassa virus pseudotype entry inhibition, cell reporter; AID 540256; 1.2% of 300,000 active; calls by dose curve; tested in HEK293 cells; also: nearly all actives have a fitted effect of over 50% in size
Marburg entry inh = Marburg virus entry inhibition. Marburg virus pseudotyped entry inhibition, cell reporter. 1.8% of 300,000 active. AID 540276. Potency, µM (doses to about 37.8 µM), actives largely listed as inhibitors; calls by dose curve; tested in HEK293 cells
HCV inhibitor = inhibitors of hepatitis C virus infection; AID 651820; 3.4% of 340,000 active; Huh7.5.1 HCVcc-Cre infection, luciferase reporter, 44 h; Potency, µM (top dose mostly 41.8 µM), hits mostly inhibitors; active = well fitted inhibition curve with a large enough effect; inconclusive = small, poorly fitted or top-dose-only effect, or another doubt; inactive = no such curve, though single readings can be large or run the other way
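Infectious HCV cell culture screen: compound-treated cells (1,000/well, pre-plated 4 h) are infected with HCVcc-Cre at roughly 0.5 moi and grown 44 h. Infection is quantified by luciferase signal after 15 min substrate incubation at room temperature.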
Hits are given with their value; n = inactive; u = inconclusive; x = no result given.

SMILES | HCMV antiviral | FMDV antiviral | Lassa entry inh | Marburg entry inh | HCV inhibitor
CCCCCc1cc(=O)oc2c(C(CCN(CC)CC)c3ccc(N(C)C)cc3)c(OC)cc(OC)c12 (stereo not given) | -75 | n | x | x | u
CCC(=O)n1nc(-c2ccc(Cl)cc2)nc1N | n | n | x | x | n
COc1ccc(Nc2cc3c(cn2)ncn3Cc2ccccc2)cn1 | n | x | x | x | x
CCOC(=O)c1c(C)oc2c1c(C(c1cccnc1)N1CCOCC1)c(O)c1ccccc12 (stereo not given) | n | u | n | n | u
COc1ccc(-c2csc3nc(C)n(-n4cccc4)c(=O)c23)cc1 | -62 | n | u | n | u
CCCCCc1cc(=O)oc2c(C(CCN3CCCC(C)C3)c3ccc(N(C)C)cc3)c(OC)cc(OC)c12 (stereo not given) | x | n | x | x | n
O=C1CCC/C1=c1\s/c(=C/c2cccnc2)c(=O)n1-c1ccccc1 | n | n | u | u | n
CC(=O)/C(C#N)=C1\NC(=O)C(Cc2ccccc2C)S1 (stereo not given) | -82.6 | n | u | u | n
O=Cc1ccc(OCCN2CCCC2=O)cc1 | n | n | n | n | n
CCOC(=O)C(C)Oc1cccc2c(=O)n(CC(=O)NCc3ccccc3)ccc12 (stereo not given) | -89.5 | n | u | u | n
O=C(CCc1ccccc1)NNC(=O)COc1ccc(Br)cc1 | n | n | n | n | 11µM
N=c1c2c(n(Cc3ccc(Br)cc3)c3c1CCC3)CCCC2 | -94.7 | 39.8µM | u | u | u
Cc1c(C)n(Cc2ccccc2)c2ccc(C(=O)O)cc12 | n | n | n | n | n
Cc1ccc(NC(=O)c2cc(Cl)ccc2[N+](=O)[O-])cc1C | -73 | n | n | n | u
O=C(Nc1ccc(Cl)c(C(F)(F)F)c1)C1CCN(S(=O)(=O)c2cccc3nonc23)CC1 | u | 31.6µM | u | u | x
NNC(=O)c1cccc(COc2ccc3c(c2)CCC3)c1 | n | 12.6µM | 2.06µM | u | n
Cc1ccc2cc(C=C(C#N)C#N)c(N3CCCCC3)nc2c1 | n | x | n | n | u
CCN(CC)S(=O)(=O)c1cc(NC(=O)Cn2ncc(Cl)c(Cl)c2=O)ccc1C | -79.1 | n | x | x | u
O=C1C2CC=CCC2C(=O)N1c1ccc(NCCc2ccc(O)cc2)c([N+](=O)[O-])c1 (stereo not given) | n | u | u | u | 13µM
COc1ccc(/C=C/c2c(-c3ccc(OC)cc3)sc3ccc(N4CCOCC4)cc23)cc1 | x | n | x | x | n
O=C(c1ccc2c3c(cccc13)CC2)C1CCCN(Cc2cccnc2)C1 (stereo not given) | n | n | n | n | 22.4µM
O=S(=O)(O)c1cc(I)c(O)c2ncccc12 | n | x | x | x | x
CN(Cc1ccccc1)C(=O)c1ccc(NC(=O)Cc2ccc(NC(=O)C3CCN(S(=O)(=O)c4cccc([N+](=O)[O-])c4)CC3)cc2)cc1 | n | u | x | x | 12.6µM
Cc1ccc(N2CC(NC(=O)CCc3ccccc3)CC2=O)cc1C (stereo not given) | n | n | n | x | x
Oc1ccc(Cl)cc1-c1cc(-c2cccc(Br)c2)n[nH]1 | -93 | n | u | u | 11µM
SMILES | HCMV antiviral | FMDV antiviral | Lassa entry inh | Marburg entry inh | HCV inhibitor
O=C(C1CCN(Cc2ccccc2O)CC1)N1CCN(Cc2ccc3c(c2)OCO3)CC1 | -64.6 | n | n | u | u
Cc1ccc2nc(-c3ccccn3)c(N)n2c1 | n | 14µM | x | x | x
C=CCNC(=O)C(=O)N/N=C/c1ccco1 | n | n | n | n | n
COC(=O)C1CCN(Cc2ccc3c(c2)CN(C(=O)c2ccnn2C)CCO3)CC1 | x | n | x | x | x
COc1ccccc1Nc1cc(C)nc(Nc2ccccc2OC)n1 | n | n | n | n | 2.5µM
Cc1ccc(S(=O)(=O)Nc2cccnc2Oc2ccc(Cl)cc2)cc1 | n | n | x | x | n
O=C(NCc1ccccc1)c1cc(C2COCCN2S(=O)(=O)c2ccccc2)on1 (stereo not given) | n | n | x | x | x
COc1ccc(NC(=O)Cn2ncc(Cl)c(Cl)c2=O)cc1S(=O)(=O)N1CCOCC1 | -100.2 | 39.8µM | u | u | 8.91µM
CCOC(=O)/C(=N/Nc1ccccc1)c1csc(Nc2ccccc2)n1 | n | n | n | n | u
Cc1cc(C)c2[nH]c(C(=O)Nc3ccc(F)cc3Br)cc2c1 | n | n | n | n | n
O=C(OCc1ccccc1)N1CCOCCOCCN(C(=O)OCc2ccccc2)CCOCCOCC1 | n | 22.4µM | u | u | n
CCc1nc2ccccc2n2c(-c3ccccc3)c3c(=O)n(C)c(=O)n(C)c3c12 | n | n | n | n | x
